Compound activity from PubChem.
In the library only some 3.2% were active in any assay of this set; here they are far more common.
LASV entry inh: inhibitors of Lassa virus binding or cell entry; Lassa virus pseudotype entry inhibition, cell reporter; Potency, µM (highest dose often 37.9 µM), actives largely listed as inhibitors; hit rate 1.2% among 300,000; AID 540256; calls by dose curve; tested in HEK293 cells; note: nearly all actives have a fitted effect of over 50% in size
VACV mCherry inh: inhibitors of vaccinia virus infection (mCherry reporter signal). Vaccinia virus mCherry reporter infection, fluorescence. Potency, µM (titrated, usually from 36.5 µM), usual class: inhibitors. hit rate 0.63% among 310,000. AID 720579; calls by dose curve; tested in A549 cells; note: nearly all actives have a fitted effect of over 35% in size
VACV Venus inh: vaccinia inhibition (Venus reporter); Vaccinia virus Venus reporter expression, fluorescence; hit rate 0.46% among 330,000; Potency, µM (titrated, usually from 36.5 µM), most hits filed as inhibitors; calls by dose curve; tested in A549 cells; note: nearly all actives have a fitted effect of over 30% in size
MARV entry inh: Marburg virus entry inhibition. Marburg virus pseudotyped entry inhibition, cell reporter. Potency, µM (top dose mostly 37.8 µM), usual class: inhibitors. hit rate 1.8% among 300,000. AID 540276; calls by dose curve; tested in HEK293 cells
FMDV inh: foot and mouth disease virus antiviral activity | FMDV antiviral cell-based qHTS | hit rate 1.2% among 410,000 | Potency, µM (top dose mostly 57.9 µM), hits mostly inhibitors | AID 1159524; calls by dose curve; tested in HEK293T cells; note: read-out not given here; nearly all actives have a fitted effect of over 45% in size
Numbers stand for hits; i = inactive; ? = inconclusive; nt = no result given; ! = not active in a repeat; [ ] = remark or other dose.

SMILES	LASV entry inh	VACV mCherry inh	VACV Venus inh	MARV entry inh	FMDV inh
CCN(CC)S(=O)(=O)c1ccc(-c2nnc(SCc3nnc(-c4ccccc4)o3)o2)cc1	?	?	0.035µM	?	nt
Cc1ccc2nc(N3CCN(C)CC3)c(C#N)cc2c1	i	i	i	?	i
CC12CC[C@H]3[C@@H](CCC4(O)C[C@H](O)CCC34/C=N/NC(=O)Cc3ccccc3)C1(O)CCC2C1=CC(=O)OC1 (stereo not given in full)	?	?	?	?	i
CC(=O)Nc1ccc(NC(=O)C(NS(=O)(=O)c2ccc(Br)s2)c2ccccc2)cc1 (stereo not given)	i	i	i	?	i
c1cncc(-c2nc(NCC3CCCO3)c3ccccc3n2)c1 (stereo not given)	?	i	i	?	i
O=C1C(Cl)=C(NCc2cccnc2)C(=O)c2ccccc21	?	?	28.2µM	?	?
N#C/C(=C\c1cccn1-c1ccccc1)C(=O)NC1CCCCC1	i	i	i	?	i
CCC=CC[C@@]1(C(=O)OC)C=C[C@@H](C)[C@H](c2ccccc2Br)N1C(=O)C(F)(F)F	nt	nt	nt	i	nt
C=CCNC1=C(Cl)C(=O)c2ccccc2C1=O	?	?	12.6µM	?	i
Oc1ccc(Cl)cc1Nc1nc(NCC2CCCO2)c2ccccc2n1 (stereo not given)	nt	nt	nt	nt	28µM
N/C(=N\OC(=O)c1cccc(F)c1)c1ccccn1	nt	nt	nt	nt	i
CC(=O)OC1CC2C(C)(C)C(=O)CC[C@]2(C)C2CC[C@@]3(C)C(c4ccoc4)OC(=O)C4OC43[C@]12C (stereo not given in full)	nt	i	i	nt	i
N/C(=N\OC(=O)/C=C/c1ccccc1Cl)c1ccccn1	i	nt	nt	9.2µM	i
COc1ccc2cc(CNC3CCS(=O)(=O)C3)c(-c3ccc(OC)c(OC)c3)nc2c1 (stereo not given)	nt	i	i	nt	i
COc1ccc(C(=O)Nc2ccc(C)c(S(=O)(=O)N3CCCCCC3)c2)cc1	?	?	?	?	20µM
O=c1cc(-c2ccc(O)cc2)oc2ccc3ccccc3c12	nt	nt	nt	nt	5.62µM
Cc1ccn2c(C(=O)c3ccc(Cl)cc3)cnc2c1	17.8µM	i	i	?	i
Cc1cc(/C=c2/sc3nc4ccccc4n3c2=O)c(C)n1-c1ccccn1	0.206µM	nt	nt	?	0.0316µM
O=C1[C@H]2[C@H]3[C@H](O)[C@H](O)C/C(=N\OCc4ccccc4)[C@@H]3CC[C@H]2C(=O)N1C[C@@H]1CCCO1	nt	nt	nt	i	nt
Cc1cc(/C=C2\C(=O)NC(=O)N(c3ccc(Cl)cc3)C2=O)c(C)n1-c1sc2c(c1C#N)CCCC2	nt	i	i	i	i
COC(=O)C(Cc1ccc(O)cc1)NC(=O)C(C)NC(=O)c1ccc(C(C)(C)C)cc1 (stereo not given)	i	i	i	i	i
Cc1ccc2c(CC(=O)Nc3ccc(S(=O)(=O)N4CCCCC4)cc3)coc2c1C	i	i	i	?	i
CCN1C(=NCc2ccc(OC)cc2)NC(c2cccc(C(F)(F)F)c2)C(C(=O)OC)=C1C (stereo not given)	nt	nt	nt	i	nt
CNC(=O)Oc1cccc(-c2cn3cc(Cl)ccc3n2)c1	?	i	i	2.8µM	i
CCOC(=O)c1c(CN2CCNCC2)nc2ccc(Cl)cc2c1-c1ccccc1	i	10µM	?	?	i
SMILES	LASV entry inh	VACV mCherry inh	VACV Venus inh	MARV entry inh	FMDV inh
Cc1ccc(-c2cc(C(=O)N3CCCCCC3)no2)cc1	?	i	i	?	i
O=C(/C=C/Nc1ccc(F)cc1Br)c1ccccc1	2µM	i	i	?	2.82µM
O=C(c1ccc(F)cc1)c1ccc(N2CCCCC2)cc1	nt	nt	nt	nt	i
CC12C=C(C=CCCc3ccco3)C(C)(C1)C(CCc1ccco1)CC2=O (stereo not given)	nt	nt	nt	i	nt
CCN(CC)S(=O)(=O)c1cc(NC(=O)Cc2ccc(S(=O)(=O)N3CCOCC3)s2)ccc1Cl	nt	nt	nt	nt	32µM
Cc1ccc2[nH]c(=O)c(CN(Cc3ccc4c(c3)OCO4)Cc3nnnn3C3CCCC3)cc2c1	3.5µM	i	i	?	i
CCCCN(CC)CCNC(=O)c1cc2c(=O)n(C)c3ccccc3c2s1	?	?	i	7.9µM	i
COc1ccc(N(C(=O)CCl)C(C(=O)NCCc2ccccc2)c2cccs2)cc1Cl (stereo not given)	26µM	?	10µM	?	20µM
CCNC(=O)c1sc2ncnc(NCCCN3CCOCC3)c2c1C	nt	i	i	nt	i
COC(=O)C1CCN(Cc2ccc3c(c2)CN(C(=O)c2cc(C)oc2C)CCO3)CC1	nt	i	i	nt	i
CC(C)C(=O)Nc1nc2cc3c(cc2s1)OCCO3	4.5µM	i	i	?	i
COc1ccc(C(=O)/C=C/c2ccc(N3CCCCC3)c([N+](=O)[O-])c2)cc1	i	i	i	i	i
CC(O)C1C=CC=CC(=O)OC2CC3OC4C5OC5(C)C(O)CC4(COC(=O)C(O)C(C)CCO1)C2(C)C31CO1 (stereo not given)	nt	nt	nt	0.13µM	nt
CCn1c(C)[n+](CCOCC[n+]2c(C)n(CC)c3cc(Cl)c(Cl)cc32)c2cc(Cl)c(Cl)cc21	i	i	i	i	nt
Cc1cc(C)c(C)c(C(=O)CSc2nnc(-c3ccc4[nH]c(C)c(C)c4c3)o2)c1C	?	nt	i	?	?
N#Cc1sc2nc(C3CC3)cc(-c3ccc(Cl)cc3)c2c1N	?	4.47µM	14.1µM	?	?
CCCCSc1ncnc2c1ncn2C1CCCCO1 (stereo not given)	?	i	i	?	i
Cc1c(O)c2c(c(C(=O)/C=C/c3ccccc3)c1O)OC(C)(C)C=C2	nt	i	i	nt	nt
O=C(NCc1cccs1)C1CCN(c2ccc(S(=O)(=O)N3CCOCC3)cc2Cl)CC1	?	i	i	1.1µM!	i
COc1ccc(OC)c(-c2cc(C(=O)Nc3cc(C)n(Cc4ccc(Cl)cc4)n3)no2)c1	i	nt	nt	?	22µM
CC(C)c1cn(C2OC(COC(=O)c3ccccc3)C(OC(=O)c3ccccc3)C2OC(=O)c2ccccc2)c(=O)[nH]c1=O (stereo not given)	nt	nt	nt	nt	i
O=C(Nc1ccc(Oc2ccccc2)cc1)c1csc([C@H]2C[C@H](O)[C@@H](CO)O2)n1	nt	i	i	nt	7.94µM
O=C(O)c1cc(Cl)c(Cl)cc1C(=O)Nc1cccc2cccnc12	i	i	i	?	i
COc1ccc2c(c1)CCC1[C@@H]2CCC2(C)[C@@H](NCCCCCCN3C(=O)C=CC3=O)CC[C@@H]12 (stereo not given in full)	nt	nt	nt	nt	i
O=C(O)/C=C/c1ccc(S(=O)(=O)N2CCN(CCN3C(=O)C4C5C=CC(C5)C4C3=O)CC2)cc1 (stereo not given)	nt	nt	nt	nt	i
SMILES	LASV entry inh	VACV mCherry inh	VACV Venus inh	MARV entry inh	FMDV inh
c1ccc(CCCNc2ncnc3nc[nH]c23)cc1	i	i	i	i	i
CCCCn1c(C)cc2c(c1=O)[C@H]1O[C@](CCCC)(Cc3cc(C#N)ccc31)O2	?	nt	nt	i	nt
COc1ccc(Cc2noc(CN3CCN(c4ccc(Cl)cn4)CC3)n2)cc1OC	?	i	?	?	13µM
CCC(=O)N1CCc2cc(Br)cc(S(=O)(=O)NC3CCN(Cc4ccccc4)CC3)c21	2.2µM	i	i	?	i
Cc1ccc(NC(=O)OC(C)N2CCCCC2)cc1NC(=O)OC(C)N1CCCCC1 (stereo not given)	?	i	i	5µM	i
Cc1ccc(C2(c3ccc(C)cc3)CC2C(=O)Nc2ccc([N+](=O)[O-])cc2O)cc1 (stereo not given)	12.6µM	i	?	?	i
